Data on 5 compounds can be found in PubChem BioAssay.

The test system of test [1] is Human papillomavirus type 1a protein E7 (residues 44-93). The test is described as follows: HPV1a E7 fragment binders on microarrays, primary screen, biochemical, small-molecule microarray, residues 44-93, 635 nm fluorescence (AID 1108).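 Note: E7 fragment applied at 1 µg/mL in TBST for 1 h at 4 C; score combines spot fluorescence with its signal to noise ratio.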 The note with it: small-molecule microarray binding, fluorescence 635 nm; higher = more signal.
The nature of test [2]: modulators of HCV replicon luciferase signal, primary screen, HCV replication inhibitor project, Huh7 cells, luciferase reporter (AID 1109).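 Note: huh7 hepatoma cells harbouring a luciferase neomycin HCV replicon reporter; luciferase luminescence as measure of HCV replicon replication; test concentration not given here.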 The note with it: 48 h, higher = more signal.
The target of test [3] is Left-right determination factor 2 (Homo sapiens) (UniProt O00292). The test is described as follows: LEFTY2 binders on small-molecule microarrays, primary screen, biochemical, small-molecule microarray, 635 nm fluorescence scan (AID 1110). The following applies: LEFTY2 binding, higher = more signal.
Left-right determination factor 2 (Homo sapiens), sequence (O00292 whole entry, looked up): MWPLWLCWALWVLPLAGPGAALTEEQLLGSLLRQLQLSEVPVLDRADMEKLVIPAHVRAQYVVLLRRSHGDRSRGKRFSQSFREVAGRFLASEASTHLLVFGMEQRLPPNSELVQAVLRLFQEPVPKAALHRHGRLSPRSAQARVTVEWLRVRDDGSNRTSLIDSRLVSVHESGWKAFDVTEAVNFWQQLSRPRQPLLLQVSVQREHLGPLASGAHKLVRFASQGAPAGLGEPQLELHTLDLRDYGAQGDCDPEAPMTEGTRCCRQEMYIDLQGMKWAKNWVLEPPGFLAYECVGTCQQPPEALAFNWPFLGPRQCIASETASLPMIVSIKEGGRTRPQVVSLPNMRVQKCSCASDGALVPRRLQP
Test [4] concerns the target Calmodulin-1 (Homo sapiens) (UniProt P0DP23). The test is described as follows: CALM1 binders on microarrays, EGTA buffer, profiling panel, biochemical, small-molecule microarray, Cy5-labelled CALM1 (AID 1111).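 Note: labelled calmodulin applied in Tris saline Tween buffer holding calcium plus EGTA and DTT.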 The following applies: Cy5-CALM1 binding fluorescence, higher = more signal.
The target is the same in test [5]. The test is described as follows: calcium-bound CALM1 binders on microarrays, profiling panel, artefact control for SMM control-protein annotation, biochemical, small-molecule microarray, Cy5-labelled CALM1, plus calcium (AID 1112).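 Note: score merges spot fluorescence with signal to noise from triplicate slides.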 The note with it: Cy5-CALM1 binding fluorescence, higher = more signal.
The nature of test [6]: small-molecule microarray binders of probe aWnt5a, primary screen, biochemical, biotinylated probe, 635/667 nm fluorescence (AID 1113).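 Note: score merges 667 nm fluorescence intensity with signal-to-noise per printed feature.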 The following applies: higher = more signal.
A short description of test [7]: small-molecule microarray binders of probe aShh, primary screen, biochemical, biotinylated probe, 635/667 nm fluorescence (AID 1114).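 Note: probe is biotin-labelled aShh protein from a stem cell growth factor screen; measures binding of labelled protein to compounds printed on the slide; score merges feature fluorescence at 667 nm with signal-to-noise.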 The note with it: higher = more signal.
Test [8] in a line: small-molecule microarray binders of probe aNog, primary screen, biochemical, biotinylated probe, 635/667 nm fluorescence (AID 1115).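 Note: probe is biotinylated aNog protein used at 0.15 µg/mL for 1 h at 4 C; z-score combines 667 nm fluorescence of each spot with its signal to noise.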 The following applies: higher = more signal.
Test [9] has as its target Torsin-1A-interacting protein 1 (Homo sapiens) (UniProt Q5JTV8). As to the kind of experiment: LAP1 binders from COS7 cell lysate, primary screen, small-molecule microarray, 635/667 nm fluorescence (AID 1116). The note with it: COS7-hLAP1 lysate binding, 635 nm fluorescence, higher = more signal.
The target in test [10] is Alpha-bungarotoxin (Bungarus multicinctus) (UniProt P60615). As to the kind of experiment: alpha-bungarotoxin binders on microarray, profiling panel, artefact control for SMM control protein annotation, biochemical, small-molecule microarray, Alexa647 label, 635/667 nm fluorescence (AID 1117). The note with it: alpha-BTX-A647 binding fluorescence, higher = more signal.
Alpha-bungarotoxin (Bungarus multicinctus), sequence (P60615 whole entry, looked up): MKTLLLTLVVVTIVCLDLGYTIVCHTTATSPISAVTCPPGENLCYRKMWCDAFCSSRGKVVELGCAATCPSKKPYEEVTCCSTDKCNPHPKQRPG
The target in test [11] is Albumin (Bos taurus) (UniProt P02769). The test is described as follows: bovine serum albumin binders on microarray, profiling panel, artefact control for SMM control protein annotation, biochemical, small-molecule microarray, Alexa647 label, 635/667 nm fluorescence (AID 1118).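 Note: score merges 667 nm emission intensity and signal-to-noise per printed compound spot.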 The following applies: BSA-A647 binding, fluorescence 635 nm, higher = more signal.
Albumin (Bos taurus), sequence (P02769 whole entry, looked up): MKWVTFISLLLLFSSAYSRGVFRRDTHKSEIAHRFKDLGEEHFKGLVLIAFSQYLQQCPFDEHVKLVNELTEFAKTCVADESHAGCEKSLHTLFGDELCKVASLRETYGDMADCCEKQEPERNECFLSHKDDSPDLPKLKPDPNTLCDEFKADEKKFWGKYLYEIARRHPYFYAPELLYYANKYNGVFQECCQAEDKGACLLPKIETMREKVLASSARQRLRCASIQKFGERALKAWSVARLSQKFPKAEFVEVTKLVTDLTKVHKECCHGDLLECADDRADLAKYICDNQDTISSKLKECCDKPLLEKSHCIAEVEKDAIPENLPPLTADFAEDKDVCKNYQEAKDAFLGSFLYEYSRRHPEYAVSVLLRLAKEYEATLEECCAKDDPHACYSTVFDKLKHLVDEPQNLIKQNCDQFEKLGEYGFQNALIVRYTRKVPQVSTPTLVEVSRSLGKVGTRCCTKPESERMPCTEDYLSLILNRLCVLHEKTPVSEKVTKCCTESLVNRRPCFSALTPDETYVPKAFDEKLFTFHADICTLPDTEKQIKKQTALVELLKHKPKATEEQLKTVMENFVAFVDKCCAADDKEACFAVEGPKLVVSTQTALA
Test [12] is described as follows: small-molecule microarray binders of probe aXIP, primary screen, biochemical, NeuroSMM set, 635/667 nm fluorescence (AID 1119).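 Note: probe is the protein aXip251-270 applied at 1 µg/mL to compound-printed slides; binding of probe to printed compounds measured as 667 nm fluorescence plus signal to noise.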 The note with it: higher = more signal, called active from +8 up or from −8 down.
Test [13] can be described thus: small-molecule binders of probe aNOTCH3, primary screen, biochemical, small-molecule microarray, 635/667 nm fluorescence (AID 1120).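 Note: probe is a biotin-tagged antibody raised against NOTCH3 rather than NOTCH3 protein; score merges spot fluorescence near 667 nm with spot signal to noise.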 The note with it: higher = more signal.
Test [14] can be described thus: small-molecule binders of probe aNOTCH2, primary screen, biochemical, small-molecule microarray, 635/667 nm fluorescence (AID 1121).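 Note: score merges feature fluorescence read at 667 nm with its signal to noise.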 The following applies: higher = more signal.
The target of test [15] is Carbonic anhydrase 2 (Homo sapiens) (UniProt P00918). As to the kind of experiment: CAII small-molecule binders, profiling panel, biochemical, small-molecule microarray, Alexa647-labelled CAII (AID 1122). The note with it: CAII-A647 binding fluorescence, higher = more signal.
A short description of test [16]: COS7 lysate on small-molecule microarray, probe aHis, 635 nm (AID 1123).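 Note: z-score combines 667nm fluorescence intensity with signal-to-noise per printed compound spot.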 The note with it: COS7 cell lysate, fluorescence, higher = more signal.
Test [17] in a line: compound binding in COS7 lysate, probe aLAP1, primary screen, cell lysate, small-molecule microarray (AID 1124).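 Note: lysate comes from COS7 cells expressing LAP1 and is applied at 0.3 µg/mL; score merges spot fluorescence near 667 nm with signal-to-noise over triplicate slides.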 The following applies: probe aLAP1, fluorescence, higher = more signal.
For test [18], the system named is Sam68 (KHDRBS1). The test is described as follows: Sam68 small-molecule binders, primary screen, biochemical, small-molecule microarray, 635 nm fluorescence (AID 1125).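 Note: score merges 667 nm channel intensity with signal to noise over triplicate slides.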 The note with it: small-molecule microarray binding, higher = more signal.
Test [19] concerns Chordin-like protein 2 (CHRDL2). As to the kind of experiment: CHRDL2 small-molecule binders, primary screen, biochemical, small-molecule microarray, 635 nm fluorescence (AID 1126).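 Note: printed compound slides probed with Chrdl2 protein at 4 µg/mL for 1 h at 4 C; score merges 667 nm emission intensity with signal to noise over three replicate slides.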 The following applies: small-molecule microarray binding, fluorescence 635 nm; higher = more signal.
Test [20] addresses Concanavalin-A (Canavalia ensiformis) (UniProt P02866). As to the kind of experiment: ConA small-molecule binders, primary screen, artefact control for SMM control protein annotation, biochemical, small-molecule microarray, Alexa647 label, 635 nm (AID 1127).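 Note: z combines 667 nm emission intensity with signal-to-noise across three replicate slides.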 The following applies: ConA-A647 binding fluorescence, higher = more signal.

The structures appear in SMILES notation. The source made the active and inactive calls.

Concanavalin-A (Canavalia ensiformis), sequence (P02866 whole entry, looked up): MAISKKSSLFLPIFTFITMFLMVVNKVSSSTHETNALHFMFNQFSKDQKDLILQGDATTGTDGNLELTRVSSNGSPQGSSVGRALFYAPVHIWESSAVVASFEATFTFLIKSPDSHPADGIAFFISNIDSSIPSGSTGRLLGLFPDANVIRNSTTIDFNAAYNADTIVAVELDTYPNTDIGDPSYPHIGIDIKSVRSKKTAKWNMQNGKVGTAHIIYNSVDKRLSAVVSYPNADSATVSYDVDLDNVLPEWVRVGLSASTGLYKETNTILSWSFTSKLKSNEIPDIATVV
Torsin-1A-interacting protein 1 (Homo sapiens), sequence (Q5JTV8 whole entry, looked up): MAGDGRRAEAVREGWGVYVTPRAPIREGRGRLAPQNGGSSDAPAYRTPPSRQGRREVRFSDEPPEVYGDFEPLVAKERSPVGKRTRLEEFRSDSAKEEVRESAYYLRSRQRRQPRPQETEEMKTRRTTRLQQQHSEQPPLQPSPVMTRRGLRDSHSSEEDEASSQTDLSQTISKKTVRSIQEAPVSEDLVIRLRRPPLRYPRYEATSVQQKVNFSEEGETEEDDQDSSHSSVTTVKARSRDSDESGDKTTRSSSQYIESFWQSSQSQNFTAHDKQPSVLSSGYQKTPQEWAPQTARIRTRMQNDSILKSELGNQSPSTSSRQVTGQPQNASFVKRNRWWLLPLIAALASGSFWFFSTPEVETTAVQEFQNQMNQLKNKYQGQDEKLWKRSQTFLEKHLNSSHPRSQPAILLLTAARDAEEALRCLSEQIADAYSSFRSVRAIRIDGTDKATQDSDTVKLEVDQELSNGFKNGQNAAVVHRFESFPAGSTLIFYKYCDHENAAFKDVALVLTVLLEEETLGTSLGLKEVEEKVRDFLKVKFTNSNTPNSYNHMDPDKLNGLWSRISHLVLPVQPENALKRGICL

For the compound `[N-]=[N+]=Nc1ccccc1C[C@]1(C(=O)O)N=C(c2ccc(OCCCO)cc2)O[C@H]1c1ccccc1N=[N+]=[N-]`, the composite z-score in test [1] was 0.99; in [3], 0.282; in [4] it was 2.1; in test [5], 0.923; in [6] it was 0.0859; in [7], -0.0263. The composite z-score is 2 in test [8]; 1.5 in test [9]; 1.22 in [10]; 0.893 in test [11]; 0.293 in test [13]; 0.166 in test [14]. Besides, the composite z-score in [15] came to 0.57; in [16], 2.84; in test [17], 0.871; in test [18], 1.32; in test [19], 0.135; in test [20], 1.13. For the same compound, in [2], the z-score is -1.02. Further, the composite Z-score in [12] was 0.644 (inactive).

On to `C=CCC(OC(C)=O)[C@@H]1[C@@H](N(Cc2cccc3ccccc23)C(=O)Cc2ccc(F)cc2)c2cc(OCCCO)ccc2N1C(=O)c1ccc(-c2ccccc2)cc1` (stereo not given in full), for which the composite z-score in test [1] is -0.658; in test [3], -0.197; in test [4], -0.573; in test [5], 0.992; in test [6] it was -0.236; in [7], -0.0035. Further, the composite z-score is 0.0812 in [8]; 0.171 in test [9]; -0.395 in test [10]; 0.621 in [11]; 0.0847 in [13]; 0.054 in test [14]. Also, the composite z-score in [15] is -0.119; in test [16], 0.644; in [17], 0.505; in [18] it was -0.738; in test [19], -0.335; in test [20] it was -1.6. Further, in test [2], the z-score is -1.09. In addition, the composite Z-score in test [12] was -0.248 (inactive).

`CC(C)C[C@@H]1NC(=O)[C@H]2C[C@@H](C(=O)NCCCCCN)[C@@H](c3cccc(OCCO)c3)N2C1=O`: the composite z-score in [1] was -1.01; in test [3] it was -0.0189; in [4], 0.331; in test [5], 0.422; in test [6], -0.103; in test [7], -0.138. Moreover, the composite z-score in test [8] was -0.157; in test [9] it was 2.08; in test [10], 1.03; in test [11] it was 0.299; in test [13] it was -0.495; in [14] it was -0.146. Besides, the composite z-score is 0.695 in test [15]; 1.27 in test [16]; 1.16 in test [17]; 0.166 in test [18]; 0.292 in test [19]; 0.661 in test [20]. Further, the z-score in test [2] was 0.335. The composite Z-score in [12] was 1.26 (inactive).

As to `COCCOC(=O)N1C(=O)[C@@]2(c3ccccc31)[C@H](c1ccccc1OCCO)N1[C@H](c3ccccc3)[C@H](c3ccccc3)OC(=O)[C@H]1[C@@H]2C(=O)N1CCCCCCC1`, the composite z-score in [1] stood at 1.53; in test [3] it was 1.73; in [4], 2.8; in test [5] it was 1.47; in [6] it was 1.5; in test [7] it was 3.37. Further, the composite z-score in test [8] is 3.61; in test [9], 5.43; in [10] it was 3.1; in [11], -0.0233; in test [13] it was 2.15; in [14], 1.16. Moreover, the composite z-score amounted to 0.935 in [15]; 4.27 in [16]; 1.96 in test [17]; 1.29 in test [18]; 1.47 in [19]; 0.883 in test [20]. For the same compound, in [2], the z-score is -3.17. The composite Z-score in test [12] was 7.47 (inactive).

As to `CC(C)(C)OC(=O)CC[C@]12N=C(c3ccc(OCCCO)cc3)O[C@H]1c1ccccc1N(Cc1ccccc1)C2=O`, the composite z-score in test [1] is 0.552; in test [3] it was 0.27; in test [4] it was 0.42; in test [5], 0.348; in test [6], -0.0765; in test [7] it was -0.0969. The composite z-score in [8] was 0.963; in test [9] it was 1.36; in test [10], 1.28; in [11], 0.0468; in test [13], 0.0525; in [14], -0.0456. For the same compound, the composite z-score in test [15] came out at 0.557; in test [16], 2.39; in test [17], 0.504; in [18] it was 1.3; in test [19], 0.581; in [20], 0.995. In addition, in [2], the z-score is -2.09. In [12], the composite Z-score was 2.86 (inactive).
